# Rows were chosen to be rich in hits. Some 21% of all compounds tested hit in one or more screens of this group.
# DRD3 antagonist = blocks the human D3 dopamine receptor; P35462; D3R cells, DiscoveRx beta-arrestin luminescence, antagonist mode; active compounds read low; max response, negative = inhibition, %; 360,000 tested, 2.5% active; in the data active = max response below about -50%; inconclusive = no clear call, values can overlap the other calls; also: % is scaled to controls: 0 for no effect and ±100 for the full control effect
#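 Cells expressing the human receptor were seeded at 1500 cells/well, incubated overnight at 37 degrees C in 5% CO2, then exposed to library compounds with dopamine controls for 90 minutes at 37 degrees C before luminescent detection.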
# DRD3 agonist = D3 dopamine receptor (human) agonism; P35462; 410,000 tested, 0.58% active; AID 652048; D3R DiscoveRx beta-arrestin cells, luminescence, 90 min; max activation, %; in the data active = max activation above about 30%; also: 0% is about no effect
#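 Agonist mode: compounds and dopamine controls were applied to plated cells for 90 min at 37 degrees C after an overnight attachment at 1500 cells/well. Luminescent read-out followed 30 - 60 minutes at room temperature with DiscoveRx detection reagent.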
# ClpP mod = qHTS Assay for Activators of ClpP. 340,000 tested, 1.9% active. Potency, µM (titrated, usually from 57.5 µM), for the others: at the highest dose activity change, negative = active. purified B. subtilis ClpP, FRET peptide cleavage, 20 min; active = well fitted falling curve with a large enough effect; inconclusive = small, poorly fitted or top-dose-only effect; inactive = no such curve, though single readings can be large or run the other way; also: potency is read from the fitted curve at half-maximal effect; the source files actives as falling curves though it sought activators and does not explain the sign; nearly all actives have a fitted effect of over 65% in size
#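 FRET quenching reversal measured ClpP activation: 10 microg/mL B. subtilis ClpP at pH 8 with the FRET-FV decapeptide, read at 430 nm after 320 nm excitation. The 20-min minus 0-min signal was scaled between DMSO/no-enzyme wells and ADEP (5.8 microM final).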
# DT40 TDP1 no CPT = qHTS for Inhibitors of human tyrosyl-DNA phosphodiesterase 1 (TDP1): qHTS in cells in absence of CPT; DT40 Tdp1-/- hTDP1 cells, no CPT, ATP luminescence, 48 h; Potency, µM (top dose mostly 46.2 µM), inactives show at the highest dose activity change, negative = growth inhibition, most hits filed as inhibitors; 420,000 tested, 15% active; AID 686978, 2013; also: potency is read from the fitted curve at half-maximal effect; % is scaled to controls: 0 for no effect and ±100 for the full control effect; nearly all actives have a fitted effect of over 55% in size
#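 Cells were dispensed at 400 per well, compounds added by pin tool, plates incubated ≥48 hr at 37 °C, then CellTiter-Glo added for 30 min at room temperature before luminescence reading. Line: DT40 Tdp1-/- complemented with hTDP1; camptothecin omitted.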
# IL1B secr inh = inflammasome signaling inhibition, IL-1 beta readout; THP-1 LPS/ATP IL-1B secretion, AlphaLISA, 16 h; active compounds read low; AID 743279; activity change, % at 57.5 µM; 360,000 tested, 4.7% active; in the data active = activity change below about -50%; inconclusive = mostly about -30% to -49%; also: % is scaled to controls: 0 for no effect and ±100 for the full control effect
#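 THP-1 cells pretreated 1 hr with compounds (up to 57.5 uM final), then stimulated with LPS (250 ng/mL final) plus ATP (1.25 mM final); secreted IL-1B measured by AlphaLISA after 16 hr, decreased signal indicating inhibition.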
# DT40 TDP1 CPT = DT40-hTDP1 cell growth loss with CPT; chicken DT40 Tdp1-/-;hTDP1 cells + 20 nM CPT, ATP luminescence, 48 h; Potency, µM (highest dose often 46.2 µM), without a hit: at the highest dose activity change, negative = growth inhibition, most hits filed as inhibitors; 420,000 tested, 12% active; AID 686979; also: potency is read from the fitted curve at half-maximal effect; % is scaled to controls: 0 for no effect and ±100 for the full control effect; nearly all actives have a fitted effect of over 55% in size
#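 Chicken DT40 Tdp1-/- cells stably complemented with human TDP1 were seeded at 400 cells/well in medium containing 20 nM camptothecin, exposed to pin-transferred compounds, and grown at 37 °C for at least 48 hr. Viability was read as ATP luminescence.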
# * marks the source's active call; other numbers are inactive results; i = inactive; ? = inconclusive; . = no result given; ! = not active in a repeat. Unless noted, calls follow the shape of the dose curve; as a rule, active = well fitted inhibition curve with a large enough effect; inconclusive = small, poorly fitted or top-dose-only effect; inactive = flat fitted curve, though single readings scatter.
SMILES,DRD3 antagonist,DRD3 agonist,ClpP mod,DT40 TDP1 no CPT,IL1B secr inh,DT40 TDP1 CPT
COc1cc(NC(=O)c2cc(-c3ccccc3)on2)cc(OC)c1OC,8.5,-3.9,1.0%,13µM*,-14.1,?
CC[n+]1c(/C=C/C=C/N(C(C)=O)c2ccccc2)sc2ccccc21,-6.3,-10.6,-1.7%,20.6µM*,0.0,?
CNc1ccc(-c2cc(OC)ccc2OC)cn1,-24.7,-10.8,5.1%,-14.1%,-5.8,-15.0%
O=c1c2c3c(sc2n(CCN2CCOCC2)c(=O)n1Cc1ccco1)CCCCC3,4.5,0.1,-3.9%,10.3µM*,?,8.2µM*
Cc1ccc(S(=O)(=O)N(C)c2ccc(C(=O)N3CCN(Cc4ccc5c(c4)OCO5)CC3)cc2)cc1,-10.5,-45.3,0.8%,20.6µM*,-72.7*,?
O=C(O)CSc1cc(NS(=O)(=O)c2ccc(Cl)cc2)c2ccccc2c1O,0.0,-11.6,.,2.31µM*,-84.2*,4.61µM*
CCOC(=O)c1c(NC(=O)c2nn(CC)cc2Br)c(C#N)cn1-c1ccccc1,14.1,19.1,-0.6%,20.6µM*,?,?
Cc1nnnn1/C(=C\c1ccccc1)C(=O)OCC(=O)N(C)C1CCS(=O)(=O)C1 (stereo not drawn),-0.6,-12.7,.,-20.1%,?,-12.9%
O=S(=O)(N=S(N1CCCCC1)N1CCCCC1)c1ccccc1,16.6,3.3,0.5%,?,0.0,9.2µM*
O=C(Nc1cc(-c2nc3ccccc3o2)ccc1Cl)c1ccc(N2CCCCC2)c([N+](=O)[O-])c1,.,7.0,-2.8%,18.4µM*,.,?
CCCNC(=O)Cn1c(=O)c2cccn2c2cccnc21,.,-0.2,4.2%,-6.4%,.,-7.2%
O=C(CSc1nnc(-c2ccco2)n1-c1ccccc1)N1CCN(C(=O)c2ccco2)CC1,-17.0,-1.6,-1.5%,23.1µM*,?,?
Nc1c(-c2nc(-c3ccc(Cl)cc3)cs2)c2ccccn2c1C(=O)c1ccc2c(c1)OCO2,.,2.3,0.7%,-20.2%,.,-16.3%
CCCCCCCCN1C(=O)[C@H](CC(=O)NCCc2ccccc2OC)C[C@@]2(C(=O)OCC)CCCC=C12,-0.5,-1.8,0.6%,29.1µM*,?,?
COc1ccc(CCN2C(=O)N(c3ccc(F)cc3)C(=O)C2CC(=O)Nc2ccc(F)c(F)c2)cc1 (stereo not drawn),.,-8.9,1.1%,20.6µM*,.,11.6µM*
CCOC(=O)C1CCN(S(=O)(=O)c2ccc3c4c2CC(=O)N4CC(C)S3)CC1 (stereo not drawn),19.5,3.7,-6.5%,?,21.8,20.6µM*
Cc1noc(C)c1C(=O)N1CCC[C@@]2(CCN(Cc3nccs3)C2)C1,.,.,.,-14.1%,.,-2.8%
CC(C)OC(=O)c1cccnc1SCC(=O)Nc1ccc(C(F)(F)F)cc1Cl,.,0.5,2.3%,-22.0%,.,-27.5%
CCN(CC(=O)Nc1cc(S(=O)(=O)N2CCCCC2)ccc1C)Cc1ccccc1,6.4,-8.6,-6.8%,18.4µM*,-14.1,20.6µM*
O=C(Cc1cccc(NC(=O)C2CCN(C(=O)C3CCCC3)CC2)c1)Nc1cccc(C(=O)N2CCOCC2)c1,-4.4,3.5,-0.3%,-2.3%,-21.1,25.9%
COc1cc(OC)c(OC)cc1/C=C/c1nc2cc3ccccc3cc2c(=O)n1-c1ccc(Cl)cc1,.,-0.7,-2.3%,16.4µM*,.,13µM*
CCOc1ccc(N(CC(=O)Nc2cccc(F)c2)S(=O)(=O)c2c(C)noc2C)cc1,3.9,5.0,-2.9%,20.6µM*,-1.3,?
COc1ccc(C(=O)Nc2ccc3c(c2)nc(CCNC(=O)c2ccco2)n3C)cc1,1.3,3.9,.,?,-9.2,-12.5%
COC(=O)c1[nH]c2cc(OC)ccc2c1NC(=O)CCN1CCN(c2cccc(C)c2C)CC1,-79.5*,-2.8,25.1µM*,20.6µM*,-15.2,?
CCOC(=O)CC(NC(=O)Cn1nnc(-c2ccc(C(F)(F)F)cc2)n1)c1ccc(C)cc1 (stereo not drawn),.,-3.2,3.0%,.,.,.
SMILES,DRD3 antagonist,DRD3 agonist,ClpP mod,DT40 TDP1 no CPT,IL1B secr inh,DT40 TDP1 CPT
CCCOc1ccccc1NC(=O)/C=C/c1ccc(OC)c(S(=O)(=O)N2CCOCC2)c1,-12.4,2.4,2.0%,16.4µM*,-22.7,?
Cc1cc(NC(=O)CCC(=O)N(c2cccc(F)c2)C(C(=O)NC2CCCC2)c2ccc(C)o2)no1 (stereo not drawn),-23.8,-22.4,28.2µM*,?,?,-4.6%
CCCN(C(=O)CCc1nc(-c2ccc(C)cc2)no1)c1ccc(OCC)cc1,.,-2.8,1.5%,?,.,16.4µM*
COC(=O)[C@]12CCCCC=C1N(CCC1=CCCCC1)C(=O)[C@H](CC(=O)NCc1ccc(OC)c(OC)c1)C2,28.1,3.5,-2.1%,?,-11.8,?
COP(=O)(OC)c1nc(-c2ccccc2)oc1N1CCOCC1,11.9,-8.6,0.6%,0.3%,2.4,22.5%
Cc1nn(C)c(C)c1S(=O)(=O)N(CC(=O)NCCCN1CCC(C)CC1)c1ccc(C(C)C)cc1,?,-9.3,-2.7%,6.8%,-24.2,-16.6%
Cc1ccc(NS(=O)(=O)c2cccc(C(=O)N3CCN(C(=O)c4ccco4)CC3)c2)cc1,-7.0,-0.7,-2.1%,?,13.7,-24.7%
COc1ccc(CCNC(=O)c2ccc3c(SCC(=O)O)c4c(nc3c2)CCCC4)cc1OC,0.2,-27.3,-1.5%,11.6%,-2.2,0.4%
O=C(Nc1ccc(Cl)cc1)Nc1cccc(C(=O)O)c1,-13.6,10.1,.,-7.1%,-6.5,4.1%
CCn1c(=O)cc(SCC(=O)Nc2ccc(OC)c(OC)c2)c2ccccc21,21.6,0.5,-1.1%,23.1µM*,?,18.4µM*
O=C1CC(=O)Nc2cc(S(=O)(=O)Nc3cccc(Br)c3)ccc2N1,.,-3.2,-2.7%,-6.3%,.,-19.6%
CCC(=O)c1ccc(OCC(=O)Nc2cc(S(=O)(=O)N3CCCCC3)ccc2N2CCN(CC)CC2)cc1,-26.0,-2.0,0.2%,18.4µM*,-16.0,?
N#Cc1nc(-c2ccc(OCc3ccccc3Cl)cc2)oc1N1CCCCCC1,.,.,4.0%,11.2µM*,.,?
COc1cc(/C=N/NC(=O)c2csc3c2CCCC3)cc(OC)c1O,-11.9,-2.2,-0.9%,5.17µM*,-6.6,?
COc1cc(NC(=O)c2ccccn2)cc(OC)c1OC,-3.3,0.2,-0.6%,?,2.9,16.4µM*
O=C(COC(=O)c1ccccc1OCc1ccccc1Cl)NCC1CCCO1 (stereo not drawn),4.7,-11.4,-5.4%,?,-50.8*,?
